Reference: PubChem BioAssay (NCATS)
Records with an inconclusive call do not appear. Activity calls are given as the source filed them. Unless noted, the call rests on the fitted dose curve.

Assays:
[1] = qHTS for Inhibitors of the Functional Ribonucleoprotein Complex (vRNP) of Lassa (LASV) Arenavirus: LASV Primary Screen - GLuc reporter signal (AID 1347082; calls by dose curve; tested in HEK293 reporter line; further: nearly all actives have a fitted effect of over 60% in size); conditions: LASV minigenome vRNP, Gaussia luciferase reporter; series mostly up to 57.5 µM
[2] = qHTS for Inhibitors of the Functional Ribonucleoprotein Complex (vRNP) of Lassa (LASV) Arenavirus: Viability assay - alamar blue signal for LASV Primary Screen (AID 1347083; calls by dose curve; tested in HEK293 reporter line; further: nearly all actives have a fitted effect of over 80% in size); conditions: cell viability, alamar blue fluorescence (LASV minigenome counter-screen); series mostly up to 57.5 µM
[3] = qHTS for Inhibitors of the Functional Ribonucleoprotein Complex (vRNP) of Lymphocytic Choriomeningitis Arenaviruses (LCMV): Viability assay - alamar blue signal for LCMV Primary Screen (AID 1347085; calls by dose curve; tested in HEK293 reporter line; further: nearly all actives have a fitted effect of over 80% in size); conditions: alamar blue viability counter-screen, LCMV vRNP screen cells; series mostly up to 57.5 µM
[4] = target: Nucleoprotein (Lymphocytic choriomeningitis virus (strain Armstrong)) (UniProt P09992); assay: qHTS for Inhibitors of the Functional Ribonucleoprotein Complex (vRNP) of Lymphocytic Choriomeningitis Arenaviruses (LCMV): LCMV Primary Screen - GLuc reporter signal (AID 1347086); conditions: LCMV minigenome vRNP cell assay, Gaussia luciferase reporter; series mostly up to 57.5 µM; further: nearly all actives have a fitted effect of over 70% in size
On the % scale 0 is the no-effect control and ±100 the full control effect.

Nucleoprotein (Lymphocytic choriomeningitis virus (strain Armstrong)), sequence (P09992 whole entry, looked up): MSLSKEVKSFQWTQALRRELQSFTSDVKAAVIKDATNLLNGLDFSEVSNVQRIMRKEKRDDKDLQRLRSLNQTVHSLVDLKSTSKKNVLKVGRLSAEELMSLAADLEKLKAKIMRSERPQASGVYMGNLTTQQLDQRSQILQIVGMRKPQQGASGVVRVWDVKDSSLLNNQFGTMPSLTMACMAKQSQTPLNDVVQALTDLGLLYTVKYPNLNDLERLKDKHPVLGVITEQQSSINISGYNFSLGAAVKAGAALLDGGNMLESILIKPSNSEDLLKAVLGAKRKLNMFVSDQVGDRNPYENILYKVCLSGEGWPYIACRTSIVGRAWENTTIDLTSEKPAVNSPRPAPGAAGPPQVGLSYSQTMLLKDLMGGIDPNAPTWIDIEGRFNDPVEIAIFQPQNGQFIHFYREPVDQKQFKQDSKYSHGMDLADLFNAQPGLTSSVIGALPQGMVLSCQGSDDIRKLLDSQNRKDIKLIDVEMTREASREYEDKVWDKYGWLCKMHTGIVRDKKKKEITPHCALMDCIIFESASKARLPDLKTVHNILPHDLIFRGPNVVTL

Cc1nnc(NS(=O)(=O)c2ccc(N)cc2)s1
inactive: Potency [1] | Potency [2] | Potency [3] | Potency [4]

O=C(O)[C@H](O)c1ccccc1
inactive: Potency [1] | Potency [2] | Potency [3] | Potency [4]

CC(=O)c1ccc(OCC(=O)N2CCCCC2)cc1
inactive: Potency [1] | Potency [2] | Potency [3] | Potency [4]

C[N+](C)(C)CCCCCC[N+](C)(C)C
inactive: Potency [1] | Potency [2] | Potency [3] | Potency [4]

Oc1ccc(OCc2ccccc2)cc1
inactive: Potency [1] | Potency [2] | Potency [3] | Potency [4]

NC(=O)N[C@@H](CCC(=O)O)C(=O)O
inactive: Potency [1] | Potency [2] | Potency [3] | Potency [4]

NCc1ccc(S(N)(=O)=O)cc1
inactive: Potency [1] | Potency [2] | Potency [3] | Potency [4]

O=C1C(O)=C(O)C(=O)C(O)=C1O
inactive: Potency [1] | Potency [2] | Potency [3] | Potency [4]

O=C1CC(c2ccc(Cl)cc2)CC(=O)N1
inactive: Potency [1] | Potency [2] | Potency [3] | Potency [4]

NC/C=C/C(=O)O
inactive: Potency [1] | Potency [2] | Potency [3] | Potency [4]

COc1ccc(S(=O)(=O)Nc2nnc(CC(C)C)s2)cc1
inactive: Potency [1] | Potency [2] | Potency [3] | Potency [4]

Nc1c[n+](N2CCOCC2)no1
inactive: Potency [1] | Potency [2] | Potency [3] | Potency [4]

Cc1c(NC(=O)c2cccnc2)c(=O)n(-c2ccccc2)n1C
inactive: Potency [1] | Potency [2] | Potency [3] | Potency [4]

CC[C@]12CCCN3CCc4c(n(c5ccccc45)[C@@](O)(C(=O)OC)C1)[C@@H]32
inactive: Potency [1] | Potency [2] | Potency [3] | Potency [4]

CCN(CC)CC#CCOC(=O)C(O)(c1ccccc1)C1CCCCC1 (stereo not given)
inactive: Potency [1] | Potency [2] | Potency [3] | Potency [4]

O=c1cc[nH]c(=S)[nH]1
inactive: Potency [1] | Potency [2] | Potency [3] | Potency [4]

CCCCCCCCCCCCCCCCN
inactive: Potency [1] | Potency [2] | Potency [3] | Potency [4]

COC(=O)C1=C(C)NC(C)=C(C(=O)OCC(C)=O)C1c1ccccc1[N+](=O)[O-] (stereo not given)
inactive: Potency [1] | Potency [2] | Potency [3] | Potency [4]

Cc1ccnc(NS(=O)(=O)c2ccc(N)cc2)n1
inactive: Potency [1] | Potency [2] | Potency [3] | Potency [4]

CN(C)CCN1CCN(c2cccc(Cl)c2)C1=O
inactive: Potency [1] | Potency [2] | Potency [3] | Potency [4]

CCCCCC(C)N (stereo not given)
inactive: Potency [1] | Potency [2] | Potency [3] | Potency [4]

NCCNCCNCCNCCN
inactive: activity change, negative = inhibition [1] -3.37% [at 11.5 µM] | activity change, negative = reduced viability [2] 1.27% [at 11.5 µM] | activity change, negative = lower viability [3] 2.19% [at 11.5 µM] | activity change, negative = inhibition [4] -1.94% [at 11.5 µM]

NS(=O)(=O)c1cc2c(cc1C(F)(F)F)NC(Cc1ccccc1)NS2(=O)=O (stereo not given)
inactive: Potency [1] | Potency [2] | Potency [3] | Potency [4]

COC(=O)c1cc(Cl)ccc1NS(=O)(=O)C(F)(F)F
inactive: Potency [1] | Potency [2] | Potency [3] | Potency [4]

CC(=O)O[C@@H]1CC2C3CCc4cc(OC(=O)c5ccccc5)ccc4C3CCC2(C)[C@H]1OC(C)=O (stereo not given in full)
inactive: Potency [1] | Potency [2] | Potency [3] | Potency [4]

CCCCCCCCCCCCCCCCCCO
inactive: Potency [1] | Potency [2] | Potency [3] | Potency [4]

CC(C)NCC(O)c1cc(O)cc(O)c1 (stereo not given)
inactive: Potency [1] | Potency [2] | Potency [3] | Potency [4]

OCCOCCN1CCN(C2=Nc3ccccc3Sc3ccccc32)CC1
inactive: Potency [1] | Potency [2] | Potency [3] | Potency [4]

CC1(C)Oc2ccc(C#N)cc2[C@@H](N2CCCC2=O)[C@@H]1O
inactive: Potency [1] | Potency [2] | Potency [3] | Potency [4]

CN(C)CCN(Cc1ccsc1)c1ccccn1
inactive: Potency [1] | Potency [2] | Potency [3] | Potency [4]

COC(=O)N/N=C/c1c[n+]([O-])c2ccccc2[n+]1[O-]
inactive: Potency [1] | Potency [2] | Potency [3] | Potency [4]

Cc1nc([N+](=O)[O-])cn1-c1ccc([N+](=O)[O-])cc1
inactive: Potency [1] | Potency [2] | Potency [3] | Potency [4]

CC1CCN(CCCC(=O)c2ccc(F)cc2)CC1
inactive: Potency [1] | Potency [2] | Potency [3] | Potency [4]

C[N+](C)(C)CCOC(N)=O
inactive: Potency [1] | Potency [2] | Potency [3] | Potency [4]

CCCCCN(C)CCC(O)(P(=O)(O)O)P(=O)(O)O
inactive: Potency [1] | Potency [2] | Potency [3] | Potency [4]

CC12CCC(CC1)C(C)(C)O2
inactive: Potency [1] | Potency [2] | Potency [3] | Potency [4]

NC(N)=NC(=O)Cc1c(Cl)cccc1Cl
inactive: Potency [1] | Potency [2] | Potency [3] | Potency [4]

CC1(C)O[C@@H]2C[C@H]3[C@@H]4C[C@H](F)C5=CC(=O)C=C[C@]5(C)[C@@]4(F)[C@@H](O)C[C@]3(C)[C@]2(C(=O)CO)O1
inactive: Potency [1] | Potency [2] | Potency [3] | Potency [4]

CS(=O)(=O)c1ccc([C@@H](O)[C@@H](CO)NC(=O)C(Cl)Cl)cc1
inactive: Potency [1] | Potency [2] | Potency [3] | Potency [4]

CN1CCC[C@@H]1c1cccnc1
inactive: Potency [1] | Potency [2] | Potency [3] | Potency [4]

CN(C)CCOC(=O)COc1ccc(Cl)cc1
inactive: Potency [1] | Potency [2] | Potency [3] | Potency [4]

COc1ccc2nc(SCc3ncc(C)c(OC)c3C)[nH]c2c1
inactive: Potency [1] | Potency [2] | Potency [3] | Potency [4]

O=C(O)Cn1cnnn1
inactive: Potency [1] | Potency [2] | Potency [3] | Potency [4]

CC(C)(C)C(=O)Oc1ccc(S(=O)(=O)Nc2ccccc2C(=O)NCC(=O)O)cc1
inactive: Potency [1] | Potency [2] | Potency [3] | Potency [4]

O=C(O)c1cc(-c2ccccc2)nc2ccccc12
inactive: Potency [1] | Potency [2] | Potency [3] | Potency [4]

Cn1cc(S(C)=O)c(=O)c2ccc(F)cc21 (stereo not given)
inactive: Potency [1] | Potency [2] | Potency [3] | Potency [4]

CCCCC(CC)CN1CN(CC(CC)CCCC)CC(C)(N)C1 (stereo not given)
inactive: Potency [1] | Potency [2] | Potency [3] | Potency [4]

NC(=O)NS(=O)(=O)c1ccc(N)cc1
inactive: Potency [1] | Potency [2] | Potency [3] | Potency [4]

O=C(O)Cc1cccc(-c2cc(CCCCCCc3ccc(O[C@H]4O[C@H](CO)[C@@H](O)[C@H](O)[C@@H]4O)c(-c4cccc(CC(=O)O)c4)c3)ccc2O[C@H]2O[C@H](CO)[C@@H](O)[C@H](O)[C@@H]2O)c1
inactive: activity change, negative = inhibition [1] 1.7% [at 0.757 µM] | activity change, negative = reduced viability [2] 10.5% [at 0.757 µM] | activity change, negative = lower viability [3] 2.8% [at 0.757 µM] | activity change, negative = inhibition [4] 2.06% [at 0.757 µM]

NC1CCN(c2cccc(Cl)n2)CC1
inactive: Potency [1] | Potency [2] | Potency [3] | Potency [4]
